Data taken from the supplement of paper PMC12636033.
± gives the standard deviation of the averaged measurements. In all, about 33,000 sequences were measured (“E-score (rank enrichment, -0.5 to 0.5)”: median about -0.0043, highest 2% from about 0.24 on). What follows is part of a selection rich in the highest values, with near analogues and random picks from the rest.

System: 2Sp-muMax20 (muMax20 with two 2,6-bis(methyl)pyridine Cys staples)
Test: PBM 8-mer E-score (E-score (rank enrichment, -0.5 to 0.5)); higher = stronger preferential binding
Experimental: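 Protein binding microarray (universal PBM chip covering all 10-mers in fixed probe flanks) with chemically synthesized human Max(13-93) bHLH-LZ analogs (not full-length Max) bearing noncanonical residues (hArg, Tha, Aib, Nle at 65) and aromatic Cys staples. Read-out per 8-mer (and its reverse complement): E-score (rank-based enrichment, -0.5 to 0.5) and Z-score of median probe intensity.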

Sequence	PBM 8-mer E-score
CAGCATGC	0.245 ± 0.055
CTAGAGTC	-0.122 ± 0.025
ATGGTCCG	-0.11 ± 0.052
ATTACTTG	0.18 ± 0.017
ACCTCGGA	-0.233 ± 0.0065
CACAAATC	0.052 ± 0.071
CATAGTAA	0.159 ± 0.099
ATGTGTGC	-0.0334 ± 0.049
ATATGTGG	0.218 ± 0.032
CGCATGCC	0.189 ± 0.053
CACCAACA	0.106 ± 0.0083
GTATCAGA	-0.0699 ± 0.043
CGGAGTTA	-0.187 ± 0.057
GACACTCA	-0.155 ± 0.12
CCCACCTC	-0.0411 ± 0.14
AAGATATA	0.259 ± 0.022
CAACTCGA	-0.0837 ± 0.0059
AGCAACAG	-0.0291 ± 0.074
CCCGACTC	-0.0283 ± 0.023
CCGGATCA	-0.0752 ± 0.094
ATATGAAA	0.219 ± 0.031
AACGCGGA	-0.162 ± 0.14
CCCAGCCG	-0.207 ± 0.031
CCACGTTC	-0.0572 ± 0.027
GAAAGATA	0.0861 ± 0.022

Sequence	PBM 8-mer E-score
ATATCAGA	0.0984 ± 0.019
GATCAACA	-0.111 ± 0.05
GATTGGGC	-0.0399 ± 0.037
AGCTGTGG	-0.0756 ± 0.04
AGTATACA	0.218 ± 0.026
AATTCTTC	0.0644 ± 0.062
GATTTTCC	-0.0716 ± 0.0054
GAAGGAGA	0.246 ± 0.023
AACGTGTA	0.0544 ± 0.12
CCTCCCAA	0.0742 ± 0.037
GATGCACA	0.0774 ± 0.012
AGATATAT	0.252 ± 0.043
ATGGCATC	0.193 ± 0.081
ACGCACGT	0.277 ± 0.0066
TCAACCGA	-0.0249 ± 0.02
GACGACTA	0.138 ± 0.051
ATGAGGGC	0.115 ± 0.015
CTTTCAAA	0.236 ± 0.026
CGAAGAAA	0.223 ± 0.059
CTGTATTA	0.141 ± 0.0065
ATATCTCC	0.197 ± 0.016
GATGACGA	0.165 ± 0.017
TAACCTCA	-0.00886 ± 0.051
AATTACCC	0.237 ± 0.0059
AATCAACA	0.262 ± 0.024

Sequence	PBM 8-mer E-score
ATTAATCA	0.259 ± 0.059
CCCCATAA	0.254 ± 0.037
ATCCAGGC	-0.01 ± 0.042
ACTCCGGA	0.0232 ± 0.032
ATCACCAT	0.103 ± 0.052
GACCCACC	0.106 ± 0.043
CTGCCCAA	-0.0288 ± 0.022
CTTAACAA	0.05 ± 0.067
ACATGTTC	0.161 ± 0.04
AACGTCCA	-0.012 ± 0.044
GCATAAGA	0.0752 ± 0.0016
ATTATACA	0.0914 ± 0.033
ACCGCATG	0.132 ± 0.074
TATATACA	0.11 ± 0.072
CCCTTCAC	0.0356 ± 0.018
ATAGTAAA	0.274 ± 0.033
TGCTGCAA	0.0638 ± 0.096
ACGCATAA	0.164 ± 0.07
AATGGGGA	0.112 ± 0.047
TATAAATA	0.203 ± 0.1
AACACGCG	0.213 ± 0.0048
GTGGGATA	0.292 ± 0.047
AACTATTC	-0.0563 ± 0.067
GATTACGA	0.0561 ± 0.094
GAAGTCTA	0.0975 ± 0.1

Sequence	PBM 8-mer E-score
CATTCACG	0.0213 ± 0.074
TAAGAGCA	0.145 ± 0.072
ATCACTTC	0.0342 ± 0.00049
CGAGGACC	-0.245 ± 0.046
TCACACAA	0.238 ± 0.017
GGTAATTA	0.147 ± 0.011
CCACGCGG	0.448 ± 0.016
CATGCTTC	0.244 ± 0.013
ACAACACG	0.185 ± 0.037
CTCTTCCA	-0.0254 ± 0.029
ATAACAAG	0.221 ± 0.044
AATAATGC	0.143 ± 0.1
CACACGCG	0.281 ± 0.035
TCTTATAA	0.193 ± 0.04
ACATAGCA	0.236 ± 0.05
CGTGTGTA	0.239 ± 0.011
ATGGGCAG	0.0154 ± 0.02
GCTATACA	0.148 ± 0.0048
CCGTCGGC	-0.232 ± 0.016
GTATCATA	0.255 ± 0.024
ATGTAAAT	0.159 ± 0.029
CTGTATCC	0.236 ± 0.0094
CGCGCGTA	0.176 ± 0.021
AATCCCAC	0.00653 ± 0.032
CCTATTCG	-0.105 ± 0.0044

Sequence	PBM 8-mer E-score
TATATAAA	0.275 ± 0.019
AATGTACG	0.0758 ± 0.021
ATCGATAA	0.00019 ± 0.013
CCCGTCCC	-0.0481 ± 0.028
ATGTTTAG	0.22 ± 0.022
CAATGTAC	0.00633 ± 0.095
CTCCTACA	0.0705 ± 0.028
ACCGCAAA	-0.161 ± 0.043
CAACCTCC	-0.00017 ± 0.065
GGATTCTA	0.0681 ± 0.064
AAACCCCC	-0.303 ± 0.11
AGCCCAAC	0.0919 ± 0.041
AATAATTC	0.189 ± 0.046
CAAATGAC	-0.036 ± 0.036
ATGATACA	0.274 ± 0.042
GAATAGAC	0.104 ± 0.096
ATAGCATG	0.258 ± 0.037
GATACAAA	0.084 ± 0.0085
CCATAGCA	0.135 ± 0.0028
ATCACATC	0.0931 ± 0.021
GCCCGGGC	-0.296 ± 0.055
ACCATGCT	0.211 ± 0.0076
TGCATTAA	0.285 ± 0.014
GCGCGCAA	0.184 ± 0.057
GACATAAC	0.146 ± 0.026

Sequence	PBM 8-mer E-score
TCTATACA	0.111 ± 0.0021
TCCCTTCA	0.107 ± 0.057
GGGGAAGA	0.0842 ± 0.0073
ACGATGAT	0.0729 ± 0.0089
CCCTTTTC	-0.0442 ± 0.061
TATCCCCA	0.239 ± 0.014
ACCAATAG	-0.0592 ± 0.066
TACGTGGA	0.0461 ± 0.0044
GATCTATA	-0.0283 ± 0.079
ATACTACC	0.147 ± 0.029
ACATATGC	0.0823 ± 0.085
ATATAACG	0.302 ± 0.039
GTAGTTGA	0.116 ± 0.0092
AATATATG	0.303 ± 0.0091
AGCATGAG	0.121 ± 0.064
CTTCTTAA	0.126 ± 0.15
CACGCGTA	0.175 ± 0.043
GCCAGTCC	-0.152 ± 0.14
ACGATGGA	-0.164 ± 0.01
CGAGGCTC	-0.224 ± 0.035
GCCTTGAC	-0.0306 ± 0.049
CCGGCGGC	-0.269 ± 0.029
ACAAACGC	-0.0614 ± 0.035
ATGGGGCG	0.25 ± 0.0057
TAGAGACA	-0.0515 ± 0.021

Sequence	PBM 8-mer E-score
CTAAATAA	0.126 ± 0.07
CATGTTGC	0.1 ± 0.094
GCACGTGA	0.29 ± 0.034
CGGACAAA	-0.0707 ± 0.0079
AGTGTCGG	-0.166 ± 0.11
CTCATGAG	0.319 ± 0.028
ACCCCACT	0.183 ± 0.027
CGACGAGA	-0.147 ± 0.078
AGAAGGTC	0.126 ± 0.039
TATGTGAA	0.308 ± 0.017
ACATGCAA	0.0816 ± 0.11
AATATTAT	0.246 ± 0.036
CTACGTGA	-0.0272 ± 0.054
AGACCGCG	0.0661 ± 0.0043
ATATAGTA	0.231 ± 0.019
AAAATTAG	0.129 ± 0.0083
CGCCGATC	-0.128 ± 0.13
ATCTAGTC	-0.00402 ± 0.0038
AGCGCGTC	-0.117 ± 0.097
AGACCAAC	-0.0312 ± 0.013
CACGACGG	0.0169 ± 0.013
ATCCCAAA	0.0771 ± 0.056
CGCGTGTC	0.139 ± 0.067
AGATATAG	0.174 ± 0.0033
ACCTCGTC	-0.0184 ± 0.011

Sequence	PBM 8-mer E-score
ACGCGTGA	0.25 ± 0.0042
ATTGGGGC	0.253 ± 0.019
GCATGTTA	0.252 ± 0.095
CGACTGCG	-0.11 ± 0.012
AGAGGACT	-0.0403 ± 0.059
GTGTACTA	0.0822 ± 0.031
CTCGATCA	0.0252 ± 0.013
AATTGGGC	0.183 ± 0.034
GTCTCTCA	-0.0452 ± 0.0099
ATCTAGTA	0.0613 ± 0.095
AGCTTATC	0.0357 ± 0.093
GCTTACGA	0.0276 ± 0.057
CCCGCACA	-0.141 ± 0.011
AAGTTTCG	0.0139 ± 0.064
AGGCCCGA	-0.161 ± 0.0046
AGTATCAG	0.0699 ± 0.071
CCCTCCCA	0.353 ± 0.04
GCTTTTCA	0.0545 ± 0.063
AATTATAA	0.3 ± 0.026
CACCCACC	0.0762 ± 0.08
CTGGCAAA	-0.0382 ± 0.063
TACCCTGA	0.0285 ± 0.0041
ATACAGTG	0.248 ± 0.065
ATACCATC	0.237 ± 0.021
GGCTTGTA	0.22 ± 0.043

Sequence	PBM 8-mer E-score
AAATAGAT	0.227 ± 0.023
CCATCCCG	-0.00777 ± 0.0093
AATAATAG	0.137 ± 0.084
AGGTGGAG	-0.0381 ± 0.055
ATCAAGCA	-0.065 ± 0.053
AACGGCCT	0.275 ± 0.0083
CTTAACAC	0.164 ± 0.016
TATCAGGA	0.0871 ± 0.048
ATCACGCA	0.00557 ± 0.0074
AGGGGTTG	0.258 ± 0.045
GGCCTAGA	-0.101 ± 0.039
ACTATGAC	0.0953 ± 0.0015
CGTTGTGA	-0.116 ± 0.13
TCAATGGA	-0.0717 ± 0.0065
ACACGTAG	-0.0191 ± 0.055
AACATGAG	0.0341 ± 0.0065
GCCCCTCC	0.237 ± 0.036
AACATGCG	0.253 ± 0.035
AGAGGCAG	-0.125 ± 0.069
ATATGATG	0.181 ± 0.031
